Test results reported in PubChem BioAssay.
Active and inactive are the calls of the source.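 Rule for the calls, unless noted: active = inhibition above 20% together with a positive visual image hit; inconclusive = visual image hit but inhibition not above 20%; inactive = no visual image hit.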

What was measured:
[1] = inhibitors of TNFa-induced NFkB p65 translocation, primary screen, imaging, HUVEC, MLSMR starter and 10KST1 sets (AID 438); conditions: HUVEC TNFa-induced p65 nuclear translocation; cell count: measured here: nuclei count (cytotoxicity indicator), at 2.08 µM unless noted; inhibition: at 2 µM, stronger effect = higher value unless noted;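 note: compound added about 3h40 before a 20 min TNFalpha stimulation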;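 for inhibition: signal is the nuclear over cytoplasmic p65 intensity ratio per well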
[2] = reduction of polyQ htt aggregates in cells – imaging, exon1htt(103Q)mCFP cells, high-content imaging, primary screen (AID 483;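 active = visual image review flags a hit and inhibition of aggregation exceeds 20%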;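 note: compound exposure lasted 3 days before fixation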;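 for nuclei count: percent of the per-plate median nuclei count of sample wells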); conditions: exon1htt(103Q)mCFP cell line, aggregate imaging, at 2 µM; inhibition of aggregation: stronger effect = higher value; nuclei count: measured here: cell count, toxicity
[3] = endothelial E-selectin expression blockers – imaging, HUVEC, immunofluorescence, MLSMR starter and 10KST1 sets, primary screen (AID 487;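 active = visually confirmed hit in the image check and inhibition above 20%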;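 for inhibition: signal is fraction of cell area covered by stained E-selectin grains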;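 for nuclei count: 100% = median nuclei count of all wells on the same plate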); conditions: HUVEC TNFalpha-induced E-selectin immunofluorescence imaging, at 2 µM; inhibition: stronger effect = higher value; nuclei count: measured here: cell number, toxicity
[4] = molecular target: Voltage-gated potassium channel subunit beta-2 (Rattus norvegicus) (UniProt P62483); assay: inhibitors of rat Kvbeta2 reductase activity – biochemical, NADPH fluorescence, primary screen (AID 622;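 active = fluorescence slope higher than the sample average by over 3 SD, cut at about -0.22 in these data, passing the limit was not always enough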;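 note: slope of raw intensity against log time taken from 70 to 1610 s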); conditions: recombinant KvBeta, 4-cyanobenzaldehyde reduction, at 10 µM, stronger effect = higher value
[5] = molecular target: Voltage-gated potassium channel subunit beta-2 (Rattus norvegicus) (UniProt P62483); assay: enhancers of rat Kvbeta2 NADPH turnover – biochemical, NADPH fluorescence, primary screen (AID 623;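 active = NADPH fluorescence slope more negative than the mean of all samples by about 3 SD, 99.7% confidence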;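 note: fluorescence intensity change per second fitted from 20 to 320 s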); conditions: Recombinant KvBeta, NADPH fluorescence decrease slope, 10 min; at 10 µM; stronger effect = lower value
[6] = molecular target: Muscarinic acetylcholine receptor M4 (Homo sapiens) (UniProt P08173); assay: M4-linked GIRK flux change, two-sided – cell-based, HEK293 M4/GIRK, thallium flux, BTC-AM, M4 allosteric agonist project, primary screen (AID 625;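 active = fluorescence slope after compound addition differing from the mean of all tested samples at 99.7% confidence, mostly higher but some lower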;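 note: thallium influx through GIRK channels coupled to M4 in HEK293 cells with BTC-AM dye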); conditions: at 10 µM, actives lie on both sides
[7] = blockers of RIG-like receptor reporter activation – cell-based, Sendai virus stimulus, luciferase, 10K MLSCN set, TLR/RLR signaling modifier project, primary screen (AID 602276;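 active = inhibition at or above 50% at 10 µM; inactive = inhibition below 50%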;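 note: firefly luciferase from ISG56 promoter only with Renilla not read in this screen; 0% = Sendai virus plus DMSO and 100% = medium plus DMSO without virus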); conditions: HEK293 RL24 IRF3 luciferase reporter, at 10 µM, stronger effect = higher value
[8] = TLR3 IRF3 reporter activation blockers – cell-based, poly I:C stimulus, luciferase, 10K MLSCN set, primary screen (AID 602277;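 active = inhibition of the reporter signal at or above 50%; inactive = inhibition below 50%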); conditions: HEK293-TLR3 RL24 IRF3 luciferase reporter, at 10 µM, stronger effect = higher value
[9] = loss of swimming-algae plug formation – whole organism, Chlamydomonas reinhardtii, WT vs cilia-less mutant, absorbance, 96-well, primary screen (AID 463189;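 active = inhibition at or above 50% relative to wild type and mutant plate controls; inactive = inhibition below 50%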;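 note: 0% = wild type cc124 cells in DMSO and 100% = ciliumless bld1 mutant cells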); conditions: Chlamydomonas reinhardtii gravitaxis, OD600 absorbance, 2 days; at 10 µM; stronger effect = higher value

Voltage-gated potassium channel subunit beta-2 (Rattus norvegicus), sequence (P62483 whole entry, looked up): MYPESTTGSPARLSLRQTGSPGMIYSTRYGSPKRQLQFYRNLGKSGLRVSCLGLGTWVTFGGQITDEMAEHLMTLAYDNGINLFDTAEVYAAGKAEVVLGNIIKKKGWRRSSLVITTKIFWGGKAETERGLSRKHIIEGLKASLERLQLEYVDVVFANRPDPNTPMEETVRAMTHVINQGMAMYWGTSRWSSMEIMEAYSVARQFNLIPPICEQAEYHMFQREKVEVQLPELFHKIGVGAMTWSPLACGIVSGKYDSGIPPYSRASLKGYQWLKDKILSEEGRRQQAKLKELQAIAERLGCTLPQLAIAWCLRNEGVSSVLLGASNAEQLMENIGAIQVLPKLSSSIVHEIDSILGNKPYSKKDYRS
Muscarinic acetylcholine receptor M4 (Homo sapiens), sequence (P08173 whole entry, looked up): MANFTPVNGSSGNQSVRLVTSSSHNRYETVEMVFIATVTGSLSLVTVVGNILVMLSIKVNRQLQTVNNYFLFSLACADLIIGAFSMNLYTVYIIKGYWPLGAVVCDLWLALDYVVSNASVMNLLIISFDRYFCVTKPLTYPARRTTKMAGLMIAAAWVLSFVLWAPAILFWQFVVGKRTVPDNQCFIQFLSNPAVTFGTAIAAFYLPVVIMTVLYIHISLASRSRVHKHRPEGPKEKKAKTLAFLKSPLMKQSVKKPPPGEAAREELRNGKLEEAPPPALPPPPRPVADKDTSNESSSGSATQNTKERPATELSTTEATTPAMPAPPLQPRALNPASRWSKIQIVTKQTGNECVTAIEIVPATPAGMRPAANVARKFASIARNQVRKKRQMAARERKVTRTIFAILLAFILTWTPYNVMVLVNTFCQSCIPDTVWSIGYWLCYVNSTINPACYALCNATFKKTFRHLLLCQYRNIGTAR

Compound	cell count [1]	inhibition [1]	inhibition of aggregation [2]	nuclei count [2] [%]	inhibition [3]	nuclei count [3] [%]	fluorescence slope [4]	NADPH fluorescence slope [5]	fluorescence slope [6]	inhibition [7]	inhibition [8]	inhibition [9]
CCCCn1c(O)c(C(C)=NCCc2ccccc2)c(=O)[nH]c1=O	280	-5.3% (inactive)	16.4% (inactive)	72.1	-114% (inactive)	187	-0.454 (inactive)	-0.000351 (inactive)	0.00293 (inactive)	3.98% (inactive)	-8.74% (inactive)	–
O=C(Cc1ccccc1)OC(COCc1ccccc1)CN1CCOCC1 (stereo unspecified)	314	-7.8% (inactive)	-19.1% (inactive)	77.8	-56.9% (inactive)	117	-0.37 (inactive)	2.9e-05 (inactive)	0.00718 (inactive)	2.92% (inactive)	10.1% (inactive)	–
CCOC(=O)C1CCCCC12C(C#N)=C(N)Oc1n[nH]c(C)c12 (stereo unspecified)	733	-5.8% (inactive)	-12% (inactive)	104	-6.6% (inactive)	110	-0.637 (inactive)	1.2e-05 (inactive)	0.00575 (inactive)	17.2% (inactive)	21.9% (inactive)	–
CC(C)=CCSc1nnc([C@@H](N)Cc2c[nH]c3ccccc23)o1	593	0.9% (inactive)	14.2% (inactive)	101	2.3% (inactive)	92.2	-0.561 (inactive)	2.9e-05 (inactive)	0.00453 (inactive)	5.87% (inactive)	2.18% (inactive)	–
CN1CCC(c2c[nH]c3ccc(O)cc23)CC1	–	–	–	–	–	–	–	–	–	–	–	4.07% (inactive)
COc1ccc(C2NCc3ccc4c(c3-n3cccc32)OCO4)cc1O (stereo unspecified)	479	9.5% (inactive)	-349% (inactive)	0.8	-140% (inactive)	99	-0.458 (inactive)	-4.4e-05 (inactive)	0.00468 (inactive)	27.9% (inactive)	83% (active)	–
O=C(Cn1cc(C(=O)c2ccccc2)c2ccccc21)NCc1ccco1	229	-1.4% (inactive)	3.1% (inactive)	89.8	-0.3% (inactive)	103	-0.567 (inactive)	-1.5e-05 (inactive)	0.00474 (inactive)	-5.96% (inactive)	-16.8% (inactive)	–
COC(=O)N1CCN(C(=O)Cc2ccc(Cl)c(Cl)c2)C(CN2CCCC2)C1 (stereo unspecified)	–	–	–	–	–	–	–	–	–	–	–	-0.837% (inactive)
COCCOC(=O)C1=C(N)Oc2c(c(=O)oc3ccccc23)C1c1ccncc1 (stereo unspecified)	329	2.2% (inactive)	1.7% (inactive)	73	1.8% (inactive)	73.8	-0.474 (inactive)	-1.3e-05 (inactive)	0.00616 (inactive)	14.5% (inactive)	27.3% (inactive)	–
O=C(C1CCCN(S(=O)(=O)c2cccc3nsnc23)C1)N1CCC2(CC1)OCCO2 (stereo unspecified)	815	-0.7% (inactive)	10.6% (inactive)	96.6	-154% (inactive)	125	-0.322 (inactive)	-2.9e-05 (inactive)	0.00517 (inactive)	16.9% (inactive)	1.28% (inactive)	–
CC(C)OC(=O)c1c(N)n(CC2CCCO2)c2nc3ccccc3nc12 (stereo unspecified)	470	-5.1% (inactive)	23.6% (inactive)	104	-26.3% (inactive)	191	-0.0217 (active)	1.4e-05 (inactive)	0.00718 (inactive)	9.43% (inactive)	13.4% (inactive)	–
